# Compound activity from PubChem.
# Sampled rows, rich in hits. Any-hit rate of the full collection: about 2.8%.
# Mito fusion act: blocks mitochondrial division or promotes mitochondrial fusion. 320,000 tested, 0.23% active. S. cerevisiae fusion-defective mutant growth rescue, CellTiterGlo 48 h. Potency, µM (doses to about 46.1 µM), inactives show top-dose growth rescue (activation), actives largely listed as activators; note: % of control where 0% means no effect; nearly all actives have a fitted effect of over 45% in size
#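 Compounds are tested for their ability to restore growth of mitochondrial fusion-defective yeast strains at non-permissive 37C in YPEG medium over 48 hours. Viability is quantified by luciferase luminescence.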
# GLP1R cytotox: cytotoxic in the GLP-1 receptor inverse agonist counter-screen; HEK293 cAMP-luciferase reporter cells, luminescence, 24 h; Potency, µM (series often up to 38.3 µM), without a hit: at the top dose activity change, negative = inhibition, most hits filed as inhibitors; 410,000 tested, 0.13% active; AID 624418;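 note: loss of luciferase light is scored as toxicity; % is set by controls: 0 for no effect and ±100 for the full control effect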
#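 Compound-treated cells are incubated 24 hr at 37 deg C under 5% CO2 after a 12 hour attachment period, then luciferase detection reagent is added and luminescence is measured following 12 min at room temperature; lowered signal indicates toxicity.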
# BRCA1 expr act: activators of BRCA1 expression; AID 624202; MCF7-BRCA1-FFLuc reporter, luminescence, 48 h; response scale: scaled: vehicle 0%, 10 µM genistein 100%; 380,000 tested, 1.1% active; Potency, µM (series often up to 46.1 µM), for the others: top-dose activation, usual class: activators; note: nearly all actives have a fitted effect of over 80% in size
#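 Reporter cells (MCF7, BRCA1 promoter-firefly luciferase) received library compounds across a concentration series for 48 h. End-point luminescence was measured and concentration-effect curves derived after normalization.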
# GLP1R ag: activates the human GLP-1 receptor; HEK293 GLP-1R CRE-luciferase, luminescence, 4-6 h; cells express a hypersensitive GLP-1R form; Potency, µM (series often up to 45.6 µM), for inactives: top-dose activation, usual class: activators; 380,000 tested, 0.007% active; note: % of control where 0% means no effect
# Target sequence (P43220 whole entry, looked up): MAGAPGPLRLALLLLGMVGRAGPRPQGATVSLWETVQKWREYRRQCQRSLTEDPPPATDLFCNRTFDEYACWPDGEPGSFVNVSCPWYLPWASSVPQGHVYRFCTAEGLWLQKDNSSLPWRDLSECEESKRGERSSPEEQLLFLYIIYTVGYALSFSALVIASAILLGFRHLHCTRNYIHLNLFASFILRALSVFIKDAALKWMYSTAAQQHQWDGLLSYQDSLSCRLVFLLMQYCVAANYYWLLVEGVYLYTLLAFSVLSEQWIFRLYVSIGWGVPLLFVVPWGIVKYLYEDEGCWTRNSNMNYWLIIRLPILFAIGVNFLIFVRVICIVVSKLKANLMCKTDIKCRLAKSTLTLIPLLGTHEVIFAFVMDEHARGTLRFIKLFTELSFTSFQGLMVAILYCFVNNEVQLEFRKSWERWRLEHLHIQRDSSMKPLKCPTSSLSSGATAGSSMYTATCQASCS
# GLP-1R inv ag: inverse agonists of human GLP-1 receptor | HEK293 GLP-1R CRE-luciferase, luminescence, 24 h; GLP-1R form is constitutively active | P43220 | 410,000 tested, 1.6% active | Potency, µM (titrated, usually from 38.3 µM), inactives show at the highest dose activity change, negative = inhibition, usual class: inhibitors | AID 624417; note: % is set by controls: 0 for no effect and ±100 for the full control effect; nearly all actives have a fitted effect of over 55% in size
#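 HEK293 cells stably co-expressing a cAMP-responsive luciferase reporter and constitutively active GLP-1R were seeded, incubated 12 h, then exposed to compounds for 24 h at 37 C. Luminescence was read 12 min after detection reagent; inverse agonists lower signal.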
# Starred values were filed as active, the others as inactive; u = inconclusive; x = no result given; ! = not active in a repeat. Calls come from the whole dose curve; as a rule, active = well fitted curve in the direction sought with a large enough effect; inconclusive = small, poorly fitted or top-dose-only effect, or another doubt; inactive = no such curve, though single readings can be large; an effect the other way counts as inactive or inconclusive. Potency is the fitted concentration of half-maximal effect.
SMILES,Mito fusion act,GLP1R cytotox,BRCA1 expr act,GLP1R ag,GLP-1R inv ag
COc1ccc2c(c1)C(=O)/C(=C/C=C/c1ccccc1)CC2,15%,-30%,-2%,-7%,u
Cc1cccc(NC(=S)Nc2ccccn2)c1,2%,u,81%,25%,11µM*
Cc1ccc2sc(N(CCCN(C)C)C(=O)c3ccc(S(=O)(=O)N4CCCCCC4)cc3)nc2c1C,-12%,u,-88%,11%,u
CC(=O)NNC(=O)CC(=O)Nc1nc(C23CC4CC(CC(C4)C2)C3)cs1,-5%,-5%,-15%,0%,u
CCN1CCCC1CNCC(O)COc1ccc(C(C)(C)C)cc1C (configuration not stated),1%,8%,-36%,-1%,5µM*
O=C(c1ccccc1Br)N1CCCC(c2nc(-c3cccs3)no2)C1 (configuration not stated),16%,1%,39%,8%,u
Clc1ccc(C(c2cccs2)N2CCNCC2)cc1 (configuration not stated),x,-12%,-17%,13%,4.5µM*
COc1ccc(C(C)(C)C)cc1NC(=O)COc1ccc(-c2nnco2)cc1,x,2%,-27%,16%,1%
CCCOC(=O)c1ccc(NC(=O)c2cnccn2)cc1,-1%,14%,10µM*,-1%,20%
COC(=O)C1=C(C)N=C2SC(C#N)=C(N)N2C1c1ccc(OCc2ccccc2)cc1 (configuration not stated),8%,142%,-15%,-17%,5µM*
CN1CCN(c2nc(C#N)cc(-c3ccccc3)n2)CC1,-4%,-13%,-45%,0%,13µM*
CCn1nc(C)c(C2C(C#N)=C(N)Oc3n[nH]c(C)c32)c1C (configuration not stated),-2%,15%,-8%,-2%,13%
Cc1ccsc1CN(C)CC(=O)Nc1cccc(S(=O)(=O)N(C)c2ccccc2)c1,u,1%,-10%,-24%,8.9µM*
COc1ccc(/C=N/Nc2snc(SC)c2C#N)cc1OC,0%,4%,11%,u,-7%
CC(C)OC(=O)NC(c1ccccc1)C(Cl)(Cl)Cl (configuration not stated),-2%,18%,2%,11%,11µM*
CCOc1ccc(NC(=S)Nc2cccnc2)cc1,10%,0%,28%,0%,23%
COc1ccc(Cc2c(-c3cccc(Cl)c3)nc3cc(C)c(Br)c(C)n23)c(C)c1,x,0%,-13%,-1%,8.9µM*
O=C(Nc1sc2c(c1C(=O)O)CCCC2)c1cccc(Cl)c1,33%,-13%,11µM*,-3%,-31%
O=C(NCCc1ccc(F)cc1)Nc1ccc2c(c1)OCO2,-1%,-2%,13µM*,-4%,-29%
NC(=O)c1sc2nc3c(cc2c1N)CCC3,5%,-20%,8.9µM*,1%,2%
Brc1ccccc1OCCCn1cnc2ccccc21,14%,-5%,11µM*,12%,17%
CCOc1cc(C(=O)NC)cc(Br)c1OC,3%,1%,0%,-3%,11%
Cc1cc(C)c(OCC(=O)N(Cc2ccco2)Cc2ccco2)c(C)c1,x,2%,x,x,u
COc1ccc(N(C(=O)c2cc(OC)c(OC)c(OC)c2)S(=O)(=O)c2ccc(C)cc2)cc1,x,0%,x,x,u
O=C(Cc1ccc(Br)cc1)Nc1ccccc1Sc1ccccc1,2%,-1%,-40%,-1%,10µM*
SMILES,Mito fusion act,GLP1R cytotox,BRCA1 expr act,GLP1R ag,GLP-1R inv ag
c1ccc2c(c1)CCN(c1ncnc3nc[nH]c13)C2,3%,8%,3.5µM*!,-2%,59%
O=C1C(=Cc2ccc(Cl)cc2)Cc2ccccc21,x,4%,7%,3%,12%
O=C(NCc1cccs1)c1cc(-c2cccs2)on1,0%,3%,68%,-10%,0%
CCNc1nc(SCCOc2ccc(Br)cc2)nc(N(C)C)n1,3%,8%,-7%,0%,u
C[C@H]1CCC[C@]2(C)C[C@H]3OC(=O)C(CN4CCCCCC4)[C@H]3C=C12 (some centres not stated),-2%,u,-74%,-7%,11µM*
CC(/C=C1\SC(=S)N(CCC(=O)Nc2ccccc2O)C1=O)=C\c1ccccc1,1%,-4%,-25%,-13%,5.6µM*
Cc1ccc(C(=O)Nc2nccs2)s1,7%,-6%,11µM*,7%,37%
O=C(Nc1nc(-c2cccc(Br)c2)cs1)Oc1ccccc1,-17%,-12%,u,9%,10%
COc1ccc2cc3cc(C(=O)NCc4ccc5c(c4)OCO5)oc3nc2c1,-3%,-12%,29%,-2%,47%
O=C(/C=C/c1ccccc1)c1ccc2c(c1)OCCCCO2,1%,3%,2.2µM*,-7%,-23%
COC(=O)c1ccccc1NC(=O)c1ccc2nccnc2c1,9%,1%,5%,12%,51%
CCOC(=O)C1=NN(c2ccc(Cl)cc2)C(=O)C1,-14%,2%,4µM*,-7%,6%
CCOc1ccc(NS(=O)(=O)c2ccc3[nH]cc(C(=O)NCc4ccccc4)c(=O)c3c2)cc1,x,4%,x,x,7%
O=C(/C=C/c1ccco1)NCCc1ccccc1,9%,-8%,6.3µM*,8%,-6%
CCc1nnc(SCc2cccc(F)c2)c2cc3sc(C)cc3n12,x,4%,x,x,u
O=c1[nH]c(SCc2ccc(Cl)cc2)nc2ccsc12,-7%,2%,4.5µM*,14%,24%
COC(=O)C1=C(C)NC(=O)/C1=C\c1cc(C)n(-c2ccccc2)c1C,-2%,-24%,7.1µM*,22%,u
O=C(O)CC(CC(=O)Nc1ccc(N2CCOCC2)cc1)c1ccccc1 (configuration not stated),-2%,8%,3%,-2%,45%
O=S(=O)(c1ccc(Br)cc1F)N1CC[C@H](O)C1,x,0%,17%,-3%,6%
CC(C)NC(=O)Nc1ccc2c(c1)C(=O)N([C@H](C)CO)C[C@H](C)[C@@H](CN(C)S(=O)(=O)c1ccc(F)cc1)O2,x,7%,-29%,3%,7%
CCCCCCCCN1C(=O)[C@H](CC(=O)NCc2cccs2)C[C@@]2(C(=O)OCC)CCCC=C12,x,-18%,-53%,-2%,10µM*
Cn1c(=N)n(CC(=O)c2ccc(Br)s2)c2ccccc21,-6%,-19%,49%,12%,u
Cc1ncc(CN2CCCC(C(=O)Nc3ccc(-c4ccco4)cc3)C2)n1C (configuration not stated),2%,-24%,-9%,3%,u
COc1ccc(CC(=O)Nc2nc3c(s2)CCCC3)cc1,x,3%,x,x,u
O=C(CCC(=O)c1ccc(F)cc1)NCC1(N2CCCCC2)CCCCC1,1%,4%,-20%,-1%,-2%
